39 compounds from PubChem BioAssay (NCI) can be followed below.

Compounds without any hit were thinned out: in the full panel of roughly 83,000, 20% have a hit.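 Note: values are percent growth. 100 is the growth of untreated cells, values between 100 and 0 indicate rising inhibition; between -100 and 0 indicates cell death.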 Active and inactive are the calls of the source. The calls were made as follows: active = growth percent below 10; inactive = the rest.

For the test, the system named is NCI/ADR-RES ovarian. The experiment in a line: NCI-60 one-dose screen, 48 h (100 = growth as untreated, 0 = no growth, -100 = all killed). The note with it: 10 µM unless noted.
Consider `COc1cc(NC(=O)NCc2ccco2)ccc1-c1ccc(NC(=O)NCc2ccco2)cc1OC`, for which the growth was 91.2% (inactive). Next, `COc1cnc2c(c1)C(=O)c1c-2n(CCCN2CCC(O)CC2)c(=O)c2cc(F)ccc12`: 0.114% (active); `CCOC(=O)C1=CCC(n2cc(C)c(=O)[nH]c2=O)O1` (centres undefined): 101% (inactive). With `CCSc1nc(Nc2ccc(S(=O)(=O)Nc3ccon3)cc2)c(C#N)c(-c2cccc(Br)c2)n1` the figure was 110% (inactive); with `C[C@H]1O[C@@H](O[C@H]2[C@@H](O)C[C@H](O[C@H]3[C@@H](O)C[C@H](O[C@H]4CC[C@]5(C)C6C[C@@H](O)[C@]7(C)[C@@H](C8=CC(=O)OC8)CC[C@]7(O)C6CC[C@@H]5C4)O[C@@H]3C)O[C@@H]2C)C[C@H](O)[C@@H]1O` (some centres undefined), -87.7% (active); with `Cc1ccc(NC(=O)c2sc3nc4c(cc3c2N)C(=O)CCC4)cc1`, 98.2% (inactive).

`COc1ccc(-c2nnc3c4[nH]cnc4ncn23)c(OC)c1`: the growth was 17.6% (inactive). With `Cc1ccc(N/N=C(/C(=O)c2ccc(Cl)cc2)c2nc(C)cc(=O)[nH]2)cc1` the figure was 103% (inactive).

With `Cc1ccc(/C=C/C(=O)c2ccc(F)cc2)s1`, the growth is 61.7% (inactive).

On to `CNNc1ncnc2c1cnn2-c1ccc(S(N)(=O)=O)cc1`, for which the growth was 87% (inactive). Next, `OC(c1cc(-c2cccc(Cl)c2)nc2ccccc12)C1CCCCN1` (centres undefined): -29.4% (active); `COc1ccc2c(c1)sc1nc(-c3ccc(Br)cc3)cn12`: 92.4% (inactive).

As for `COc1ccccc1NC(=O)c1sc2nc3c(cc2c1N)C(=O)CCC3`, the growth is 58.6% (inactive). Turning to `N#CC(C#N)C(C#N)C#N`, the growth is 101% (inactive). Turning to `COc1ccc(C2=NN(C(C)=O)C(c3c(C)nn(-c4ccccc4)c3N3CCOCC3)C2)cc1` (centres undefined), the growth was 94.7% (inactive). Regarding `CCSc1nc(-c2ccco2)n2nc(-c3ccco3)cc2n1`, the growth was 95.3% (inactive). With `O=C(Nc1ccc2c(c1)C(=O)c1ccccc1-2)c1ccccc1` the figure was 70.4% (inactive); with `CN(C)c1ccc(-c2nc3ncc(Br)cc3o2)cc1`, 88.4% (inactive); with `c1ccc(COc2ccc(Nc3ncnc4c3cnn4-c3ccccc3)cc2)cc1`, 107% (inactive).

As to `Cc1ccccc1NC(=O)N/C(N)=N/c1nc2ccccc2s1`, the growth was 8.91% (active). With `Cc1ccc(C2=NNC(c3sc(Cl)nc3Cl)C2)cc1` (centres undefined) the figure was 94.5% (inactive). With `N#Cc1ccccc1C#Cc1ccccc1C#Cc1ccc(OCCCCCCOc2ccc(C#Cc3ccccc3C#Cc3ccccc3C#N)cc2)cc1` the figure was 104% (inactive).

For `C=CCN(/C=C/CN(CC=C)CC=C)CC=C`, the growth is 107% (inactive). As to `C[C@@H]1CN(c2nc3c(cc2F)c(=O)c(C(=O)O)cn3C(C)(C)C)C[C@H](C)N1`, the growth was 80.6% (inactive). With `CCN(CC)c1ccc(N=C2C=CC(=O)C=C2NC(C)=O)cc1` the figure was 105% (inactive); with `COc1ccc(NS(=O)(=O)N2CCCCC2)cc1`, 116% (inactive). As to `COc1cc(/C=C2\CN(S(=O)(=O)c3ccc(C)cc3)C/C(=C\c3cc(CN4CCOCC4)c(O)c(OC)c3)C2=O)cc(CN2CCOCC2)c1O`, the growth was 5.42% (active). `Cc1ccc(C2=Nc3c(ccc4c(C)c(C)c(=O)oc34)OC2)cc1`: the growth is 97.3% (inactive). Take `NC(=O)c1cc(Cl)ccc1NC(=O)c1ccccc1-c1ccccc1`: the growth was 20.7% (inactive). Regarding `CC12CCC3C(=CCc4cc(O)ccc43)C1CCC2=O` (centres undefined), the growth was 102% (inactive). Next, `CCOC(=O)OCC(=O)[C@@]1(O)CC[C@H]2[C@@H]3CCC4=CC(=O)CC[C@]4(C)[C@H]3[C@@H](O)C[C@@]21C`: 91% (inactive). Consider `O=C1NCCc2c1noc2-c1ccccc1`, for which the growth is 98.6% (inactive).

Regarding `O=C1C=CC(=O)N1c1ccccc1N1C(=O)C=CC1=O`, the growth was 119% (inactive). As for `Cc1cnc2nc(-c3ccc(N(C)C)cc3)cn2c1`, the growth was 85.9% (inactive). Next, `Cc1n(Cc2ccc3ccccc3c2)c2ccccc2[n+]1Cc1ccc2ccccc2c1`: 82.4% (inactive); `CC1C(=O)NC2=Nc3ccccc3C(=O)NN21` (centres undefined): 103% (inactive).

As for `CC(C)N(Cc1ccccc1)c1c(S)ssc1=S`, the growth is 15.9% (inactive). As to `COc1cc(C2CC(c3ccc(C)cc3)=NN2C=O)ccc1OCCN(C)C` (centres undefined), the growth is 90.9% (inactive). Consider `CCN(CC)CCSc1ncnc2c1cnn2-c1ccc(S(N)(=O)=O)cc1`, for which the growth was 85.2% (inactive).
